Test systems include NCI-H23 lung; NCI-H226 lung; NCI-H322M lung; HOP-62 NSCLC; NCI-H460 lung; HOP-92 NSCLC; NCI-H522 lung; A549/ATCC NSCLC; 786-0 renal; COLO 205 colon; DU-145 prostate; K-562 leukemia; MALME-3M melanoma; MDA-MB-231 breast; SF-268 CNS; SF-295 CNS; SF-539 CNS; UACC-257 melanoma; M14 melanoma.
Common to all, as to assay: NCI-60 one-dose screen, 48 h (100 = growth as untreated, 0 = no growth, -100 = all killed)
Conditions in all cases: 10 µM unless noted

The structures appear in SMILES notation. The panel holds about 83,000 compounds, 20% with a hit somewhere; the sample as a whole holds those more often.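 The endpoint reported here, percent growth, reads 100 for growth as untreated, 0 for no net growth and -100 for all cells dead.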 Unmarked numbers belong to inactive results. The source made the active and inactive calls. How the source made its calls: active means growth percent below 10; inactive means the rest.

As to `CSc1nnc2c(=O)n(C)c(=O)n(C)c2n1`, the growth was 108% in the experiment with NCI-H23 lung; 93.2% with NCI-H226 lung; 88.9% with NCI-H322M lung; 116% in the experiment with HOP-62 NSCLC; 114% in the experiment with NCI-H460 lung; 68.1% with HOP-92 NSCLC. Moreover, the growth in the experiment with NCI-H522 lung is 103%; in the experiment on A549/ATCC NSCLC it was 104%; in the experiment with 786-0 renal, 116%; in the experiment with COLO 205 colon, 97.8%; with DU-145 prostate it was 100%; in the experiment on K-562 leukemia it was 86.1%. Moreover, the growth in the experiment with MALME-3M melanoma is 114%; in the experiment with MDA-MB-231 breast it was 105%; in the experiment with SF-268 CNS it was 108%; with SF-295 CNS, 130%; in the experiment with SF-539 CNS, 109%; in the experiment on UACC-257 melanoma it was 123%. In the experiment with M14 melanoma, the growth is 102%.

In the case of `COc1ccccc1N1CCN(C(=O)c2ccc3nc(NC(=O)c4ccc(NCCc5ccccc5)c([N+](=O)[O-])c4)sc3c2)CC1`, the growth with NCI-H23 lung is 81.9%; with NCI-H226 lung, 87.4%; with NCI-H322M lung it was 91.5%; in the experiment on HOP-62 NSCLC, 82.9%; in the experiment on NCI-H460 lung, 86.5%; in the experiment with HOP-92 NSCLC, 81.9%. The growth was 80.4% with NCI-H522 lung; 91.3% with A549/ATCC NSCLC; 110% with 786-0 renal; 100% in the experiment with COLO 205 colon; 68.7% in the experiment with DU-145 prostate; 86% with K-562 leukemia. Besides, the growth in the experiment on MALME-3M melanoma was 45.6%; with MDA-MB-231 breast it was 75.7%; with SF-268 CNS, 67.6%; in the experiment with SF-295 CNS, 102%; in the experiment on SF-539 CNS, 99.7%; with UACC-257 melanoma it was 72.7%. In addition, the growth in the experiment on M14 melanoma is 64.4%.

For `Cc1nc2sc(C(=O)Nc3cccc(Br)c3)c(N)c2cc1C(=O)c1ccc(C(F)(F)F)cc1`, the growth was 75.1% in the experiment on NCI-H23 lung; 92% in the experiment on NCI-H226 lung; 65.7% with NCI-H322M lung; 60.6% in the experiment on HOP-62 NSCLC; 63.7% in the experiment with NCI-H460 lung; 80% with HOP-92 NSCLC. Besides, the growth with NCI-H522 lung was 84.7%; in the experiment on A549/ATCC NSCLC, 74.7%; in the experiment on 786-0 renal, 86.4%; in the experiment with COLO 205 colon it was 86.7%; in the experiment with DU-145 prostate it was 69.3%; with K-562 leukemia it was 84.2%. Also, the growth in the experiment on MALME-3M melanoma was 81%; in the experiment with MDA-MB-231 breast, 63.8%; in the experiment on SF-268 CNS, 79.4%; with SF-295 CNS it was 67.7%; in the experiment with SF-539 CNS, 56.5%; in the experiment on UACC-257 melanoma, 95.2%. In addition, the growth with M14 melanoma was 69.2%.

On to `CN1CCN(CCCNc2nccc(-c3c(-c4ccc(F)c(O)c4)nc4sccn34)n2)S1(=O)=O`, for which the growth in the experiment on NCI-H23 lung is 94.2%; with NCI-H226 lung, 105%; in the experiment on NCI-H322M lung, 115%; with HOP-62 NSCLC, 104%; in the experiment with NCI-H460 lung, 101%; with HOP-92 NSCLC, 70.7%. Further, the growth in the experiment with NCI-H522 lung is 74.4%; in the experiment with A549/ATCC NSCLC it was 103%; in the experiment with 786-0 renal, 126%; with COLO 205 colon, 29.8%; in the experiment on DU-145 prostate, 97.7%; with K-562 leukemia it was 66%. The growth was -10.4% (active) in the experiment on MALME-3M melanoma; 70.8% with MDA-MB-231 breast; 104% in the experiment on SF-268 CNS; 101% in the experiment on SF-295 CNS; 113% with SF-539 CNS; 33.8% in the experiment with UACC-257 melanoma. In the experiment on M14 melanoma, the growth is 20%.

For `COc1ccc(-c2nc(N/N=C/c3ccco3)nc(N3CCOCC3)c2C#N)cc1`, the growth was 81% in the experiment with NCI-H23 lung; 84.8% in the experiment on NCI-H226 lung; 87.1% in the experiment with NCI-H322M lung; 68.1% in the experiment on HOP-62 NSCLC; 66.4% in the experiment with NCI-H460 lung; 49.2% in the experiment on HOP-92 NSCLC. For the same compound, the growth in the experiment with NCI-H522 lung is 76.9%; with A549/ATCC NSCLC, 81.9%; with 786-0 renal, 54.7%; in the experiment on COLO 205 colon, 85.7%; in the experiment with DU-145 prostate, 93.2%; in the experiment on K-562 leukemia it was 87.6%. Besides, the growth in the experiment with MALME-3M melanoma was 59.5%; with MDA-MB-231 breast it was 86.1%; with SF-268 CNS it was 80.1%; with SF-295 CNS it was 90.1%; with SF-539 CNS, 74.2%; with UACC-257 melanoma, 94.8%. Moreover, the growth with M14 melanoma was 85.3%.

Take `Cc1c2c(cc[n+]1Cc1ccccc1)c1ccc(OCC3CCCCC3)cc1n2CC1CCCCC1`: the growth in the experiment on NCI-H23 lung is -76.7% (active); in the experiment with NCI-H226 lung, -89.1% (active); in the experiment with NCI-H322M lung, -83.2% (active); in the experiment on HOP-62 NSCLC, -95% (active); with NCI-H460 lung, -93.4% (active); in the experiment on HOP-92 NSCLC it was -85.6% (active). Further, the growth in the experiment with NCI-H522 lung was -84.5% (active); in the experiment with A549/ATCC NSCLC it was -93.1% (active); in the experiment on 786-0 renal it was -91.3% (active); with COLO 205 colon it was -95.2% (active); with DU-145 prostate, -100% (active); with K-562 leukemia it was -45.9% (active). In addition, the growth in the experiment with MALME-3M melanoma is -70.3% (active); with MDA-MB-231 breast, -92% (active); in the experiment with SF-268 CNS it was -98.7% (active); with SF-295 CNS it was -92.8% (active); with SF-539 CNS it was -85.2% (active); with UACC-257 melanoma, -92.4% (active). Further, the growth in the experiment with M14 melanoma is -84.6% (active).

In the case of `COc1ccc(/C=C(/c2ccccc2)[N+](=O)[O-])cc1`, the growth was -47.9% (active) in the experiment on NCI-H23 lung; -6.73% (active) in the experiment on NCI-H226 lung; 4.07% (active) in the experiment on NCI-H322M lung; -36.2% (active) in the experiment on HOP-62 NSCLC; -23.3% (active) in the experiment on NCI-H460 lung; -55.6% (active) with HOP-92 NSCLC. Besides, the growth with NCI-H522 lung is -83.6% (active); in the experiment with A549/ATCC NSCLC it was 5.17% (active); in the experiment on 786-0 renal, -93.4% (active); in the experiment with COLO 205 colon, -71.9% (active); in the experiment on DU-145 prostate, -85.5% (active); with K-562 leukemia, -7.82% (active). Further, the growth was -44.2% (active) with MALME-3M melanoma; -49.3% (active) with MDA-MB-231 breast; 47.6% in the experiment with SF-268 CNS; 33.2% in the experiment with SF-295 CNS; -89.2% (active) in the experiment with SF-539 CNS; -0.12% (active) in the experiment on UACC-257 melanoma. The growth with M14 melanoma is 42.8%.

For the compound `COc1ccc(C(=O)c2cc3c(N)c(C(=O)Nc4ccc(Br)cc4)sc3nc2C)cc1`, the growth in the experiment on NCI-H23 lung is 82.7%; in the experiment with NCI-H226 lung it was 38.5%; in the experiment on NCI-H322M lung it was 78.9%; in the experiment on HOP-62 NSCLC, 21.2%; with NCI-H460 lung, 50%; in the experiment with HOP-92 NSCLC, 66.1%. Moreover, the growth in the experiment on NCI-H522 lung is 39.6%; in the experiment on A549/ATCC NSCLC, 79.5%; in the experiment with 786-0 renal, 58.2%; with COLO 205 colon it was 85.9%; in the experiment with DU-145 prostate, 79.5%; in the experiment on K-562 leukemia, 71.5%. The growth with MALME-3M melanoma was 54.3%; in the experiment on MDA-MB-231 breast it was 66%; in the experiment on SF-268 CNS it was 50.2%; with SF-295 CNS, 86.6%; in the experiment with SF-539 CNS, 66.2%; in the experiment on UACC-257 melanoma it was 79.8%. Further, the growth in the experiment on M14 melanoma was 74.1%.

For the origin of these results see PubChem BioAssay (NCI).
